Assay outcomes (PubChem BioAssay)
Rows were chosen to be rich in hits. Some 4.7% of all compounds tested hit in one or more screens of this group.
Calb FLC: C. albicans growth inhibition with fluconazole, primary screen, CaCi-2 strain, Alamar Blue fluorescence; C. albicans CaCi-2 (fluconazole-resistant clinical isolate) + fluconazole, 48 h; growth inhibition, % (concentration not given with the values); 0.57% of 300,000 active; AID 1979, 2009;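 active means growth inhibition above about 58% in most replicates, limit read from the data, passing the limit was not always enough; inconclusive means exactly half the replicates above a set limit; inactive means most replicates below a set limit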;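 further: all wells also contain fluconazole at 8 µg/ml as a sub-toxic cotreatment; 0% = median of DMSO wells and 100% = median of geldanamycin control wells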
TIM10 inh: growth inhibitors of isogenic TIM10 control yeast, primary screen, counter-screen for tim10-1 yeast inhibitor project, luminescence, uHTS. S. cerevisiae TIM10 strain growth, BacTiter-Glo luminescence, 24 h. inhibition, % at 10 µM. 1.4% of 330,000 active. AID 463195, 2010;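 active means inhibition of 40% or more at the single tested concentration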;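 further: wild-type TIM10 isogenic control strain grown at permissive 25 °C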
SKKanGAS inh: S. pyogenes SKKanGAS growth inhibitors in kanamycin, primary screen, streptokinase expression inhibitor project, SKKanGAS strain, BacTiter-Glo luminescence; inhibition, % at 7.5 µM; AID 1662, 2009; 1.3% of 300,000 active; 6 h;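 active means mean replicate score, as percent of positive control median, at least 50; inconclusive means mean below 50 but one replicate at or above 50; inactive means mean and every replicate below 50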;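 further: strain carries kanamycin resistance gene driven by streptokinase promoter and grows in 40 µg/ml kanamycin; loss of luminescence reflects streptokinase promoter inhibition or plain growth inhibition; 0% = median of DMSO wells and 100% = positive control at its reference dose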
tim23-1 inh: growth inhibitors of tim23-1 mutant yeast, primary screen, luminescence, uHTS | S. cerevisiae tim23-1 growth, BacTiter-Glo luminescence, 24 h | inhibition, % at 20 µM | 1.3% of 330,000 active | AID 463212, 2010;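 active means growth inhibition of the mutant yeast at or above 50%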;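 further: temperature-sensitive mutant grown at 25 °C; plate controls were DMSO-treated mutant yeast for no effect and medium wells lacking yeast for full effect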
tim10-1 inh: growth inhibitors of tim10-1 mutant yeast, primary screen, luminescence, uHTS; 2.2% of 330,000 active; S. cerevisiae tim10-1 ts strain growth, BacTiter-Glo, 24 h; inhibition, % at 20 µM;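 active means inhibition of at least 40%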;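 further: mutant grown at 25 °C; 0% = DMSO wells with yeast and 100% = wells holding no yeast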
PfHsp90 set2: growth inhibition of PfHsp90-expressing yeast, primary screen, antimalarial PfHsp90 inhibitor project, S. cerevisiae, BacTiter-Glo luminescence, single point, set 2; BacTiter-Glo ATP, 48 h; yeast lacking PDR1 and PDR3 efflux regulators; inhibition, % at 9.4 µM; 0.32% of 310,000 active; AID 504621, 2011;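 active means every replicate shows inhibition above about 80%, whatever the replicate mean, limit read from the data; inconclusive means mean inhibition reaches the set limit but some replicate falls short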;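 further: 0% = DMSO neutral controls and 100% = 20 µM radicicol positive controls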
tim10 confirm: growth inhibitors of wild-type TIM10 yeast, confirmation, counter-screen for tim10-1 synthetic lethality project, single concentration, luminescence, S. cerevisiae | shares compounds with TIM10 inh | S. cerevisiae tim10 strain growth, BacTiter-Glo luminescence, 24 h | inhibition, % at 10 µM | 63% of 4,600 active;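 active means inhibition of yeast growth at or above a set limit in either of two replicates at 10 µM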;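 further: this counterscreen used the strain with wild-type TIM10; 0% = yeast with DMSO and 100% = medium wells lacking yeast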
* = called active by the depositor.

How did COc1ccc2cc3cc(C(=O)NCCCN4CCC(C)CC4)oc3nc2c1 do in these assays?
Calb FLC: 9; TIM10 inh: 77*; SKKanGAS inh: -5; tim23-1 inh: 31; tim10-1 inh: 18; PfHsp90 set2: -22; tim10 confirm: 68*

What do the screens show for `Nc1cccc2cccc([N+](=O)[O-])c12`?
PfHsp90 set2: -11

How did O=C(N=C1c2ccccc2CN1c1ccc(F)c(F)c1)c1cccnc1 do in these assays?
TIM10 inh: 49*; tim23-1 inh: 42; tim10-1 inh: 33; PfHsp90 set2: 0; tim10 confirm: 13

What do the screens show for `CCNc1ccc(Br)cc(C(=O)/C=C/c2ccccc2Cl)c1=O`?
Calb FLC: 19; TIM10 inh: 45*; SKKanGAS inh: -2; tim23-1 inh: 27; tim10-1 inh: 39; tim10 confirm: 17

What do the screens show for `CCC(C)Sc1cccc(-c2nc3ccc(C)cn3c2NC2CCCCC2)c1` (stereo not drawn)?
Calb FLC: 8; TIM10 inh: 11; SKKanGAS inh: 5; tim23-1 inh: 28; tim10-1 inh: 16; PfHsp90 set2: 10

What do the screens show for `O=C(Nc1nccs1)c1ccc2nccnc2c1`?
Calb FLC: -4; TIM10 inh: 41*; SKKanGAS inh: -5; tim23-1 inh: 40; tim10-1 inh: 24; PfHsp90 set2: -8; tim10 confirm: 39*

Results for O=C(Nc1ccc(S(=O)(=O)N2CCCCC2)cc1)c1ccccc1Cl ?
Calb FLC: -6; TIM10 inh: 45*; SKKanGAS inh: 2; tim23-1 inh: 26; tim10-1 inh: 37; tim10 confirm: 39*

What do the screens show for `CN(C)CCN(C(=O)C1=COCCO1)c1nc2ccc(F)cc2s1`?
Calb FLC: 17; TIM10 inh: 64*; SKKanGAS inh: -1; tim23-1 inh: 26; tim10-1 inh: 34; PfHsp90 set2: 11; tim10 confirm: 13

Results for Cc1cc(Sc2ncnc(N)c2[N+](=O)[O-])ncn1 ?
Calb FLC: 101*; TIM10 inh: 42*; SKKanGAS inh: 0; tim23-1 inh: 30; tim10-1 inh: 27; PfHsp90 set2: -3; tim10 confirm: 27

What do the screens show for `Cc1cccn2c(=O)c3cc(C(=O)NCc4cccnc4)c(=N)n(CC4CCCO4)c3nc12` (stereo not drawn)?
Calb FLC: -9; TIM10 inh: -18; SKKanGAS inh: -2; tim23-1 inh: 11; tim10-1 inh: 8; PfHsp90 set2: 2

What do the screens show for `CC(=O)CCC(=O)N1CCC(n2nccc2NC(=O)c2ccccc2C)CC1`?
Calb FLC: 25; TIM10 inh: -1; SKKanGAS inh: 8; tim23-1 inh: -6; tim10-1 inh: -7; PfHsp90 set2: -1

How did Cc1nnnn1/C(=C\c1ccccc1)C(=O)OCC(=O)Nc1cccc(S(=O)(=O)N(C)C)c1 do in these assays?
TIM10 inh: 11; tim23-1 inh: 28; tim10-1 inh: 15; PfHsp90 set2: -1

Results for O=C(Nc1nnc(C2=COCCO2)o1)c1ccc(F)cc1 ?
Calb FLC: 3; TIM10 inh: 2; SKKanGAS inh: 24; tim23-1 inh: 10; tim10-1 inh: 10; PfHsp90 set2: -2

What do the screens show for `CCOc1cccc(-c2c(C(=O)N/N=C(\C)c3ccncc3)nnn2-c2nonc2N)c1`?
Calb FLC: -8; TIM10 inh: 7; SKKanGAS inh: -7; tim23-1 inh: 6; tim10-1 inh: 11; PfHsp90 set2: -7

What do the screens show for `CN(C)c1ccc(/C=C(/NC(=O)c2ccccc2Cl)C(=O)NCCN2CCOCC2)cc1`?
TIM10 inh: 6; SKKanGAS inh: -3; tim23-1 inh: 12; tim10-1 inh: 16; PfHsp90 set2: 6

What do the screens show for `Cc1ccc(CNC(=O)c2cc3ccccc3oc2=O)cc1`?
Calb FLC: -4; TIM10 inh: 15; SKKanGAS inh: 5; tim23-1 inh: 21; tim10-1 inh: 26; PfHsp90 set2: -13

How did CCN(CC)C(=O)N1CCN(S(=O)(=O)c2c(C)cc(C)cc2C)CC1 do in these assays?
Calb FLC: 1; TIM10 inh: 40*; SKKanGAS inh: -1; tim23-1 inh: 38; tim10-1 inh: 28; PfHsp90 set2: 11; tim10 confirm: 24

What do the screens show for `COc1ccc(-n2cc(-c3ccccc3)c3c(=O)[nH]cnc32)cc1`?
Calb FLC: 57; TIM10 inh: 51*; SKKanGAS inh: -6; tim23-1 inh: 46; tim10-1 inh: 34; PfHsp90 set2: -26; tim10 confirm: 46*

What do the screens show for `CC(=O)c1c(C)[nH]c(C(=O)N2CCN(c3ccccn3)CC2)c1C`?
Calb FLC: -12; TIM10 inh: 0; SKKanGAS inh: 5; tim23-1 inh: 2; tim10-1 inh: 0; PfHsp90 set2: -3

Results for COc1ccc(N=Nc2nc(-c3ccccc3)c(-c3ccccc3)[nH]2)cc1 ?
Calb FLC: -1; TIM10 inh: 41*; SKKanGAS inh: 20; tim23-1 inh: 34; tim10-1 inh: 32; PfHsp90 set2: -23; tim10 confirm: 8

Results for O=C(NC(=S)Nc1ccc2c(c1)OCCO2)c1cccc2ccccc12 ?
Calb FLC: 1; TIM10 inh: 44*; SKKanGAS inh: 33; tim23-1 inh: 40; tim10-1 inh: 39; PfHsp90 set2: 4; tim10 confirm: 48*

What do the screens show for `O=S(=O)(Nc1ccc(-n2cccc2)cc1)c1ccc(Cl)c(Cl)c1`?
Calb FLC: 11; TIM10 inh: 45*; SKKanGAS inh: 50*; tim23-1 inh: 40; tim10-1 inh: -57; PfHsp90 set2: -15; tim10 confirm: 41*

Results for Cc1[nH]c(=S)sc1Cc1ccc(Cl)c(Cl)c1 ?
Calb FLC: -4; TIM10 inh: 42*; SKKanGAS inh: 28; tim23-1 inh: 18; tim10-1 inh: 28; tim10 confirm: -13

How did COc1ccc(-c2cc3ccccc3n2CC(O)Cn2nc(C)cc2C)cc1 (stereo not drawn) do in these assays?
Calb FLC: 2; TIM10 inh: 41*; SKKanGAS inh: 9; tim23-1 inh: 35; tim10-1 inh: 32; PfHsp90 set2: -10; tim10 confirm: 35*

Results for Cc1cc(=O)oc2cc(Oc3ncccc3[N+](=O)[O-])ccc12 ?
Calb FLC: -5; TIM10 inh: -13; SKKanGAS inh: -1; tim23-1 inh: -5; tim10-1 inh: -8; PfHsp90 set2: -38

How did Cc1cc(=O)oc2cc(OCC(=O)NC3CCN(Cc4ccccc4)CC3)c(Cl)cc12 do in these assays?
Calb FLC: -9; TIM10 inh: 17; SKKanGAS inh: 0; tim23-1 inh: 7; tim10-1 inh: 9; PfHsp90 set2: 15
